The term inhibition denotes the relative decrease from the control value, in per cent.

This is an account of results in ChEMBL document CHEMBL1961873, “Compounds: GSK PKIS; Assays: Nanosyn kinase panel” (2012).

Structures are written as SMILES.
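Note: values are mean percent inhibition of EPHB3 from the GSK PKIS screening panel.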

The assay concerns the target T1, Ephrin type-B receptor 3 (Homo sapiens) (UniProt P54753).
T1 sequence (whole entry): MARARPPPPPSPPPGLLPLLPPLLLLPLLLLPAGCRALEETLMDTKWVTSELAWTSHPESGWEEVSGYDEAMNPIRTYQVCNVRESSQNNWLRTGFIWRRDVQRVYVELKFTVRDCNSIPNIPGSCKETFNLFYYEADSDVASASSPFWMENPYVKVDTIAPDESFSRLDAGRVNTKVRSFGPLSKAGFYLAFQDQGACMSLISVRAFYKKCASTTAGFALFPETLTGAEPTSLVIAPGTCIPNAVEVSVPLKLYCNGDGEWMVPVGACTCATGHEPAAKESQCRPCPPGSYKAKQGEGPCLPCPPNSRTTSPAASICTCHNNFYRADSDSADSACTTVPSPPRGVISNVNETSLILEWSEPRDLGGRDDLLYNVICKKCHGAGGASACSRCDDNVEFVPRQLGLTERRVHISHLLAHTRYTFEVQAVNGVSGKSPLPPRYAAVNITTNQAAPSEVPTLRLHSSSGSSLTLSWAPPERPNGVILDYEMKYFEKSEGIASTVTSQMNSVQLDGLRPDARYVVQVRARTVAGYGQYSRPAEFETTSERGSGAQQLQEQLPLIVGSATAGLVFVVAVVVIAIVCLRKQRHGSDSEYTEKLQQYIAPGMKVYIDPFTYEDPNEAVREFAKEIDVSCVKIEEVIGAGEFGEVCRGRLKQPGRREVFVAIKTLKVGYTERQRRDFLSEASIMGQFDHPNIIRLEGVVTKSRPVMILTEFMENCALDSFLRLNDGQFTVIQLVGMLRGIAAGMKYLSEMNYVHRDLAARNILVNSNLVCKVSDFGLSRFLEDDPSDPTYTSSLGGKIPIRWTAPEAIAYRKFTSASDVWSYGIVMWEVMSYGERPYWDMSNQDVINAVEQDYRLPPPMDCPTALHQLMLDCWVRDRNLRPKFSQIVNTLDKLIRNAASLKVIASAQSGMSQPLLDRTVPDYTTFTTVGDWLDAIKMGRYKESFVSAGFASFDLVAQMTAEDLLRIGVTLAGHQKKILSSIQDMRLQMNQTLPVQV
Conditions: at 1 µM.
Regarding `c1cc(-c2cnn3nc(N4CCOCC4)ccc23)nc(NC2CC2)n1`, the inhibition is 3.96%.

As for `CC(=O)NCc1cccc(C#Cc2cncnc2Nc2ccc(OCc3cccc(F)c3)c(Cl)c2)c1`, the inhibition turned out to be 2.99%. In the case of `CC(=O)Nc1cccc(C#Cc2cncnc2Nc2ccc(OCc3cccc(F)c3)c(Cl)c2)c1` it was 0.84%; in that of `Nc1nc(-c2cccc(Cl)c2)c(-c2ccc3ncccc3n2)s1`, 5.53%; in that of `COc1ccc(-c2oc3ncnc(N)c3c2-c2ccc(NC(=O)Nc3cc(C(F)(F)F)ccc3F)cc2)cc1`, 99.7%. Next, `CC(C)(CO)CNC(=O)c1ccc2c(c1)/C(=N/Nc1ccc(S(N)(=O)=O)cc1)C(=O)N2`: 0.79%; `CCNC(=O)O[C@H]1CN[C@H](C#Cc2cc3ncnc(Nc4ccc(OCc5cccc(F)c5)c(Cl)c4)c3s2)C1`: 5.16%; `O=C(O[C@H]1CN[C@H](C#Cc2cc3ncnc(Nc4ccc(Cc5ccccc5)cc4)c3s2)C1)N1CCOCC1`: 3.49%. In the case of `CCn1c(-c2nonc2N)nc2ccccc21` it was 2.17%; in that of `COc1ccc2[nH]c3c4[nH]c5ccc(OC)cc5c4c4c(c3c2c1)C(=O)NC4=O`, -4.62%.

As for `CCn1cc(-c2ccnc3[nH]ccc23)c(-c2cccc(NC(=O)Nc3ccc(OCc4ccccc4)cc3)c2)n1`, the inhibition was 0.9%.

Consider `Fc1ccc(-c2nn3ncccc3c2-c2ccnc(Nc3ccc4c(c3)OCCO4)n2)cc1`, for which the inhibition is 16.2%.

As for `CCN1CCC(CC(=O)Nc2n[nH]c3nnc(-c4cccc(F)c4F)cc23)CC1`, the inhibition stood at 5.11%. Take `CC(C)COC(=O)c1ccc2c(c1)/C(=C/Nc1ccc(S(N)(=O)=O)cc1)C(=O)N2`: the inhibition is -4.87%. In the case of `COC(=O)Nc1nc2ccc(S(=O)(=O)c3ccc(NC(=O)Nc4cc(C(F)(F)F)ccc4F)cc3)cc2[nH]1` it was 0.8%.

Take `CCOc1ccc2c(-c3ccnc(Nc4cccc(C(F)(F)F)c4)n3)cnn2n1`: the inhibition is 2.33%.

Take `COc1cccc(-n2ncc3c(N/N=C/c4ccc(F)cc4)ncnc32)c1`: the inhibition came to 3.79%.

`COc1cc(Nc2nccc(Nc3ccc4c(C)n[nH]c4c3)n2)cc(OC)c1OC`: the inhibition came to 0.24%. Next, `CC1=C(C(=O)Nc2cc(Cl)c3[nH]ncc3c2)C(c2ccc(C(F)(F)F)cc2)CC(=O)N1` (stereo not given): 2.94%; `CCn1c(-c2nonc2N)nc2c(C#CC(C)(C)O)ncc(OC3CCNCC3)c21`: 4.06%. Next, `CNC(=O)c1cccc(C#Cc2cncnc2Nc2ccc(OCc3cccc(F)c3)c(Cl)c2)c1`: 1.29%; `COc1ccc(-c2cc3c(N)ncnc3o2)cc1`: 0.05%; `COc1cc(/C=N/Nc2ncnc3[nH]ncc23)ccc1O`: 5.19%. Next, `COc1cc2ncn(-c3cc(OCc4ccccc4C(F)(F)F)c(C(=O)N(C)C)s3)c2cc1OC`: 0.33%.

`NS(=O)(=O)c1ccc(Nc2ncc(-c3ccccc3)o2)cc1`: the inhibition was found to be 3.33%.
